Assay [1] addresses Thyrotropin-releasing hormone receptor (Homo sapiens) (UniProt P34981). Nature of the assay: qHTS assay to identify small molecule agonists of the thyrotropin-releasing hormone receptor (TRHR) signaling pathway (AID 1346891; calls by dose curve; further: potency means the concentration at half of the fitted maximal effect;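 on activation: HEK293 cells expressing TRHR with calcium dye readout; series mostly up to about 58 µM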). The gist of the method: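 HEK293/TRHR cells, 1500 per well, 18 h 37 °C; Ca dye 2 h 37 °C; pin-tool compound addition (agonist mode); kinetic fluorescence 3 min, 1 s reads; 15 concentrations, triplicate.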
(In general: qHTS replaces the single test concentration by a dilution series.)

Assay [2] is described as follows: Human pregnane X receptor (PXR) small molecule agonists, qHTS cell viability counter screen (AID 1346977). Further: nearly all actives have a fitted effect of over 50% in size. Further: potency means the concentration at half of the fitted maximal effect. The gist of the method:
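Fluorescence read-out (CellTiter-Fluor) of viability in PXR-Luc HepG2 cells, multiplexed with the luciferase agonist read. Compounds in DMSO added after 5hr plating; 24hr total exposure at 37C, 5% CO2.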

Assay [3] can be described thus: Caspase-3/7 induction in CHO-K1 cells by small molecules, qHTS cell viability counter screen (AID 1346979). Further: nearly all actives have a fitted effect of over 35% in size. Further: potency means the concentration at half of the fitted maximal effect. The method in brief: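 CHO-K1 wt, 1,500 cells/well; 5hr pre-incubation 37C/5% CO2; compound pin transfer (DMSO); 16hr exposure; CellTiter-Fluor added, 1hr, fluorescence read.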
Assay [4] can be described thus: Caspase-3/7 induction in CHO-K1 cells by small molecules, qHTS assay (AID 1346980). Further: nearly all actives have a fitted effect of over 15% in size. The method in brief: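 Wild-type cells were seeded at 1,500 per well and settled 5 hr at 37 C, 5% CO2, then exposed to DMSO-dissolved compounds for 17 hr. Caspase-Glo 3/7 reagent was added, and luminescence was read after 30min at room temperature.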
The nature of assay [5]: Caspase-3/7 induction in HepG2 cells by small molecules, qHTS cell viability counter screen (AID 1346981). Further: nearly all actives have a fitted effect of over 30% in size. Further: potency means the concentration at half of the fitted maximal effect. The gist of the method: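 Cell viability is measured as a cytotoxicity counter screen alongside the Caspase-Glo 3/7 readout in identical wells. Wild-type HepG2 cells are treated with test compounds for 16 hr at 37 C before CellTiter-Fluor addition and a 1-hr incubation.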

Assay [6] addresses Nuclear receptor subfamily 1 group I member 2 (Homo sapiens) (UniProt O75469). Nature of the assay: Human pregnane X receptor (PXR) small molecule agonists, qHTS assay (AID 1346982). Further: nearly all actives have a fitted effect of over 35% in size. Further: potency means the concentration at half of the fitted maximal effect. The gist of the method:
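Cells: HepG2 stably carrying PXR-Luc. Medium held 5% charcoal-stripped FBS. Compounds in DMSO added after 5 hr plating, incubated 24 hr, then luminescence quantified with ONE-Glo.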

Assay [7] deals with Nuclear receptor subfamily 1 group I member 2 (Rattus norvegicus) (UniProt Q9R1A7). Nature of the assay: Rat pregnane X receptor (rPXR) activation by small molecules, qHTS assay (AID 1346983). Further: nearly all actives have a fitted effect of over 20% in size. To be noted: rPXR luciferase reporter cells, One-Glo luminescence, 24 h; max activation: hits give high values. The method in brief: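 Cell-based rPXR luciferase reporter assay, 2,000 cells per well, rested 5hr at 37 C before compound addition in DMSO, then 24 hr at 37 C. One-Glo reagent was added and luminescence read after 30 min at room temperature.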
Nuclear receptor subfamily 1 group I member 2 (Rattus norvegicus), sequence (Q9R1A7 whole entry, looked up): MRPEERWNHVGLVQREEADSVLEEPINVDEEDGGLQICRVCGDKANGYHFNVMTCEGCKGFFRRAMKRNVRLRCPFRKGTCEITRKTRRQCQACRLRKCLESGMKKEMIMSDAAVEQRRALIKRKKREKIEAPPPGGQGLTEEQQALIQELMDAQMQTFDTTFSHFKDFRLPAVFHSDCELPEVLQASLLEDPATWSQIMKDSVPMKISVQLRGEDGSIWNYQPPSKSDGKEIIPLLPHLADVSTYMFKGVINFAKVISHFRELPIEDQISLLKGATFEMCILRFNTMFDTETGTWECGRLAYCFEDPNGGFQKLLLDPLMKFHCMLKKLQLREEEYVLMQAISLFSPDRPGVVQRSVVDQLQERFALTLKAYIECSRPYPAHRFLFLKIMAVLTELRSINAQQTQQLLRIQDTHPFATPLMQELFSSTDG

Assay [8] concerns the target Nuclear receptor subfamily 1 group I member 2 (Homo sapiens) (UniProt O75469). Nature of the assay: CYP3A4 induction through human pregnane X receptor (PXR) by small molecules, qHTS assay (AID 1346984). Further: nearly all actives have a fitted effect of over 40% in size. Further: potency means the concentration at half of the fitted maximal effect. The gist of the method:
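Quantitative HTS in DPX-2 cells, i.e. HepG2 transfected with PXR response element and CYP3A4-promoter luciferase. Compounds in DMSO incubated 24hr at 37C; then P450-Glo CYP3A4 substrate, 3uM final, 3hr; One-Glo luminescence.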

The target is the same in assay [9]. Nature of the assay: Human pregnane X receptor (PXR) activation by small molecules, qHTS assay (AID 1346985). Further: nearly all actives have a fitted effect of over 40% in size. The method in brief: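 DPX-2 cells (HepG2 co-transfected with a PXR response element and a CYP3A4-promoter luciferase construct) were seeded at 2,000 per well, rested 5 hr at 37C, then exposed to DMSO-dissolved compounds for 24 hr. Activation was read as luciferase luminescence.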

Assay [10] addresses Cytochrome P450 2D6 (Homo sapiens) (UniProt P10635). The assay is described as follows: Cytochrome P450 Family 2 Subfamily D Member 6 (CYP2D6) small molecule antagonists: luciferase reporter qHTS assay (AID 1671196). Further: nearly all actives have a fitted effect of over 50% in size. Further: potency means the concentration at half of the fitted maximal effect. The method in brief:
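Enzyme and proluciferin substrate were first combined with test chemical for 10 min at room temperature. Adding NADPH regeneration solution started a 1 h reaction, stopped with luciferin detection reagent and read by luminescence 20 min later.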
A general note: Reporter assays use an easily measured gene product as a stand-in for the process of interest.

Assay [11] has as its target Cytochrome P450 2C19 (Homo sapiens) (UniProt P33261). Nature of the assay: Cytochrome P450 Family 2 Subfamily C Member 19 (CYP2C19) small molecule antagonists: luciferase reporter qHTS assay (AID 1671197). Further: nearly all actives have a fitted effect of over 65% in size. Further: potency means the concentration at half of the fitted maximal effect. The gist of the method:
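First, compounds are pinned into enzyme-substrate mix and held 10 min at room temperature. Second, NADPH regeneration solution is added and plates incubate 1 h at 37C. Third, detection reagent is added and luminescence read after 20 min.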

The target of assay [12] is Cytochrome P450 2C9 (Homo sapiens) (UniProt P11712). The assay is described as follows: Cytochrome P450 Family 2 Subfamily C Member 9 (CYP2C9) small molecule antagonists: luciferase reporter qHTS assay (AID 1671198). Further: nearly all actives have a fitted effect of over 50% in size. Further: potency means the concentration at half of the fitted maximal effect. The gist of the method: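 CYP2C9 activity was measured with a P450-Glo proluciferin substrate. Enzyme–substrate mix was held with compound for 10 min at room temperature, then NADPH regeneration solution was added for 1 h at 37C. Luciferin product was read as luminescence.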
Cytochrome P450 2C9 (Homo sapiens), sequence (P11712 whole entry, looked up): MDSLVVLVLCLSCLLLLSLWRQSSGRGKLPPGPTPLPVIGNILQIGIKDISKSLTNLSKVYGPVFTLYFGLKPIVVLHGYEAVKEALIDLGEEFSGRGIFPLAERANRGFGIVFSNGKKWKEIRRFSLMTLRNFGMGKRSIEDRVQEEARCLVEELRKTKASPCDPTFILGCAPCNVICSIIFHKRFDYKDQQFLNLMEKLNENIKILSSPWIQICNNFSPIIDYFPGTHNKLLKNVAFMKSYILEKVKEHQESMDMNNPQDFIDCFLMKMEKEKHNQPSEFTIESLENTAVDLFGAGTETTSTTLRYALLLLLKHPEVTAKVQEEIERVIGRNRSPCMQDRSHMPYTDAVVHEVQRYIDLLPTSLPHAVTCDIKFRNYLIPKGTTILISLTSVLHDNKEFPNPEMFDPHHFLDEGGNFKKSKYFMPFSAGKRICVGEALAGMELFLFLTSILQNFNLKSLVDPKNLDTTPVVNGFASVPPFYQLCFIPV

Assay [13] has as its target Cytochrome P450 1A2 (Homo sapiens) (UniProt P05177). The assay is described as follows: Cytochrome P450 Family 1 Subfamily A Member 2 (CYP1A2) small molecule antagonists: luciferase reporter qHTS assay (AID 1671199). Further: nearly all actives have a fitted effect of over 50% in size. Further: potency means the concentration at half of the fitted maximal effect. The method in brief:
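Compounds were incubated with CYP1A2 and a luminogenic proluciferin substrate for 10 min at room temperature before the reaction was started with NADPH regeneration solution. After 1 h, detection reagent was added and light output, proportional to CYP activity, was recorded.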

Assay [14] addresses Cytochrome P450 3A4 (Homo sapiens) (UniProt P08684). Nature of the assay: Cytochrome P450 Family 3 Subfamily A Member 4 (CYP3A4) small molecule antagonists: luciferase reporter qHTS assay (AID 1671201). Further: nearly all actives have a fitted effect of over 50% in size. Further: potency means the concentration at half of the fitted maximal effect. The gist of the method: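 Luminescent readout (RLU) proportional to CYP3A4 activity, from luciferin generated off a proluciferin substrate. Enzyme–substrate mix plus compound 10 min at room temp, NADPH regeneration 1 h, detection reagent 20 min.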

Assay [15] can be described thus: Caspase-3/7 induction in HepG2 cells by small molecules, qHTS assay (AID 1346978). Further: nearly all actives have a fitted effect of over 15% in size. The method in brief: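 Wild-type HepG2 cells (2,000/well) were settled 5 h at 37 C, 5% CO2, then exposed to compounds in DMSO for 17 h. Caspase-3/7 activity was read by luminescence 30 min after adding Caspase-Glo 3/7 reagent at room temperature.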
For assay [16], the target named is Voltage-gated inwardly rectifying potassium channel KCNH2 (Homo sapiens) (UniProt Q12809). The assay is described as follows: Human Ether-a-go-go-Related Gene (hERG) channel small molecule antagonists: fluorescence cell-based qHTS assay (AID 1671200). The gist of the method:
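Read-out: thallium influx as a surrogate for potassium, tracked as fluorescence (480 nm ex/540 nm em) every second for 2 min after Stimulus Buffer addition in dye-loaded hERG-U2OS cells.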
(Block of hERG is tested as a sign of cardiac risk.)

Unmarked numbers belong to inactive results. Results filed as inconclusive are left out. The source made the active and inactive calls. Unless noted, the call rests on the fitted dose curve; in most records, active means well fitted curve in the direction sought with a large enough effect in the repeat runs; inconclusive means weak or mixed curves; inactive means no such curve, though single readings can be large; an effect the other way counts as inactive or inconclusive.
On the % scale 0 is the no-effect control and ±100 the full control effect.

Cytochrome P450 1A2 (Homo sapiens), sequence (P05177 whole entry, looked up): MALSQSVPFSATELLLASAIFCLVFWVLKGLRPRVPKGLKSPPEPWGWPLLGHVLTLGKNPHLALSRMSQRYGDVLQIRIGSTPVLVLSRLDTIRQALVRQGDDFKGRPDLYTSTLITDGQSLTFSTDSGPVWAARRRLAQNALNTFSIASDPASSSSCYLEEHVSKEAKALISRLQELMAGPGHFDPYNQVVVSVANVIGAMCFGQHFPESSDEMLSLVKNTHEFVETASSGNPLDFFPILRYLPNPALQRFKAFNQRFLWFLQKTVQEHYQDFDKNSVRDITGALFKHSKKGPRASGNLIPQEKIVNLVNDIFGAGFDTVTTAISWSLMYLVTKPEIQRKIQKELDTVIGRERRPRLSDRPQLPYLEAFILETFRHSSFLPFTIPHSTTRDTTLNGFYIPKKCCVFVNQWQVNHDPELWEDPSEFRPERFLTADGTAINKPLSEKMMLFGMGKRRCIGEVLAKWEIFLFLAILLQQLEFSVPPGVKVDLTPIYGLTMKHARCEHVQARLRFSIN
Nuclear receptor subfamily 1 group I member 2 (Homo sapiens), sequence (O75469 whole entry, looked up): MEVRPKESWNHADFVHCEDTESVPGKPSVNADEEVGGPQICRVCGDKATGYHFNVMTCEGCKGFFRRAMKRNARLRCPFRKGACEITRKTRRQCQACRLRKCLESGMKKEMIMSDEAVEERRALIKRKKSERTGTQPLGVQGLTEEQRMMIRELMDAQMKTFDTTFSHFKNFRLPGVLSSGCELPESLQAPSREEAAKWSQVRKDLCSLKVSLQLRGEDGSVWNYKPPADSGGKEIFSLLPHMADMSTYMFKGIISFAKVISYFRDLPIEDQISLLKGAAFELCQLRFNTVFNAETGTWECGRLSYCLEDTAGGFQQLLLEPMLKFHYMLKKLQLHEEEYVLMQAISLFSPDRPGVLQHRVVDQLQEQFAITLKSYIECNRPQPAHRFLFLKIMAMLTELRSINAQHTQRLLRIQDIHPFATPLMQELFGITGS
Cytochrome P450 2D6 (Homo sapiens), sequence (P10635 whole entry, looked up): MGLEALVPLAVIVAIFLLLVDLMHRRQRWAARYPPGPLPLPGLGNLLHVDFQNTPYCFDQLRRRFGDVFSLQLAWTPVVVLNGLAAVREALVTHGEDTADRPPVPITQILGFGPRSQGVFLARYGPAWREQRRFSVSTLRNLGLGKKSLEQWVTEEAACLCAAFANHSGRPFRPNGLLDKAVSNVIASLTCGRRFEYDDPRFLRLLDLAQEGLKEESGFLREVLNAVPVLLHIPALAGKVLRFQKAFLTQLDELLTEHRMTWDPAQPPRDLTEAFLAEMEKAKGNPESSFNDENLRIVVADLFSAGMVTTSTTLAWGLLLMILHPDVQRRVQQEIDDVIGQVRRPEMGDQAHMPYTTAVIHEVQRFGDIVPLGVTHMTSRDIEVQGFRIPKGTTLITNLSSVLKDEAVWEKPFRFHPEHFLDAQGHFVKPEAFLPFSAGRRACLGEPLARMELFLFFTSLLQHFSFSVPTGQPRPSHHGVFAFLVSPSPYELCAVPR
Cytochrome P450 2C19 (Homo sapiens), sequence (P33261 whole entry, looked up): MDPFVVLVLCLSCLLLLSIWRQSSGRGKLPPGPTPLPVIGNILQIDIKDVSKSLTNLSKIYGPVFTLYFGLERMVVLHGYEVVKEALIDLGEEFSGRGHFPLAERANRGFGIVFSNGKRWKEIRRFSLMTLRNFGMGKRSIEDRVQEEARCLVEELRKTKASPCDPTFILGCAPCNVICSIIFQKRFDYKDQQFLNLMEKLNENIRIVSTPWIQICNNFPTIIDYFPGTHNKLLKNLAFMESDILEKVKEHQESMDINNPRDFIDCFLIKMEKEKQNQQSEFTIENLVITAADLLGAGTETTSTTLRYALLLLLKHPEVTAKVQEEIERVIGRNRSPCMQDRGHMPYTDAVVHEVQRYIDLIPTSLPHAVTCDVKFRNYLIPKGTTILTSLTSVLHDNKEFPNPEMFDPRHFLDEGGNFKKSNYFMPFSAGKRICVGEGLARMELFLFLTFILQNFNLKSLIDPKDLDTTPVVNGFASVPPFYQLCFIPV
Cytochrome P450 3A4 (Homo sapiens), sequence (P08684 whole entry, looked up): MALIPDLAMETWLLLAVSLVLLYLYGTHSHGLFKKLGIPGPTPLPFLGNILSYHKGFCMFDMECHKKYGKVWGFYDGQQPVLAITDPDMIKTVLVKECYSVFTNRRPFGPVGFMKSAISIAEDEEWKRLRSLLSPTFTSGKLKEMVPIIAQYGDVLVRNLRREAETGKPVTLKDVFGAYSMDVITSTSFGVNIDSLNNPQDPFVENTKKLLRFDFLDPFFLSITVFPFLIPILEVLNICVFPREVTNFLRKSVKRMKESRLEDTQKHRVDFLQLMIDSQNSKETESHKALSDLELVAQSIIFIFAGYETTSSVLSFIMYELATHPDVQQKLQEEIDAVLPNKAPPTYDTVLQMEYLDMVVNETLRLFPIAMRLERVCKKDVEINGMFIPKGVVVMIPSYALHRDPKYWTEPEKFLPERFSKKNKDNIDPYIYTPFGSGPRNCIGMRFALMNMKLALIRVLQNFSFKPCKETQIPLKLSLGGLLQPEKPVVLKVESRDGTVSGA
Thyrotropin-releasing hormone receptor (Homo sapiens), sequence (P34981 whole entry, looked up): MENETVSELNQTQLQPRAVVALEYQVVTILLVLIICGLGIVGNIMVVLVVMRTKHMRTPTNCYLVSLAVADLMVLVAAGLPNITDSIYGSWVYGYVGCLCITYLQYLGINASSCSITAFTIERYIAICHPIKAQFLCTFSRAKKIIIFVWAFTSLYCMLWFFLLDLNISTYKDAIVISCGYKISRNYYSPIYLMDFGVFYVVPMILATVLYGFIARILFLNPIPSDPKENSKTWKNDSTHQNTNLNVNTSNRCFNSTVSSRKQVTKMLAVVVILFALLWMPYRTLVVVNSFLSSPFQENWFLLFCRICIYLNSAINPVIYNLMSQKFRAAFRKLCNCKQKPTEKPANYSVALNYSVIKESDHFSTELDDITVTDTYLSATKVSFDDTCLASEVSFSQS
Voltage-gated inwardly rectifying potassium channel KCNH2 (Homo sapiens), sequence (Q12809 whole entry, looked up): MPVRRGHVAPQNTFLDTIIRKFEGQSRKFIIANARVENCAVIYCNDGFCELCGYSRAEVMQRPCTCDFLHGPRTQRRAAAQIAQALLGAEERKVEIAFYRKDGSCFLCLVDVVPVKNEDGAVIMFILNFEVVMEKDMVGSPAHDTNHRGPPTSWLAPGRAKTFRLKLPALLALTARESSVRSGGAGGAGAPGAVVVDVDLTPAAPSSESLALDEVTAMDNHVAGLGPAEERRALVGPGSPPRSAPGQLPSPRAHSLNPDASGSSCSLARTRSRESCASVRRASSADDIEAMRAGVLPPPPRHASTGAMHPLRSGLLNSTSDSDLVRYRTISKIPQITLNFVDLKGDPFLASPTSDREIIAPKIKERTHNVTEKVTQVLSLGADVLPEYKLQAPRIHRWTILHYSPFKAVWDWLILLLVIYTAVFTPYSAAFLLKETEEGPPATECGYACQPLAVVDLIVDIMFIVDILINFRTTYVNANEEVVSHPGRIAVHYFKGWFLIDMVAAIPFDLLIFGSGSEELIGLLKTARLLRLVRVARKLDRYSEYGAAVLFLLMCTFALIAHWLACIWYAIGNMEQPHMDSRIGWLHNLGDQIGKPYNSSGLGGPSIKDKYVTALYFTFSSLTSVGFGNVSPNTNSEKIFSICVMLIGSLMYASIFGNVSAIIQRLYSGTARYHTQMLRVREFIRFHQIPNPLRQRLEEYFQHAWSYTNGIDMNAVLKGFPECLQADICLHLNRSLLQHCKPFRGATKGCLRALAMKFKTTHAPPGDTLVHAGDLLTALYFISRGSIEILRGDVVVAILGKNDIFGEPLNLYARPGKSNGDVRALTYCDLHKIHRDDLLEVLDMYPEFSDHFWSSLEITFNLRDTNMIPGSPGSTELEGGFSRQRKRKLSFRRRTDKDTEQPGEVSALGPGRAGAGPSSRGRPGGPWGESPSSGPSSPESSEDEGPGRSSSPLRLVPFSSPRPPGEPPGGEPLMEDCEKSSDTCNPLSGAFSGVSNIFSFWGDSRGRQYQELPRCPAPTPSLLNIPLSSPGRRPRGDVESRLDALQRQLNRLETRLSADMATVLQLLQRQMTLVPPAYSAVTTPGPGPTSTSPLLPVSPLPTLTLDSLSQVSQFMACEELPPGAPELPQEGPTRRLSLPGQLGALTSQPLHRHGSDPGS

For `CC(C)(C)CC(C)(C)c1ccc(OCCO)cc1`, the Potency entry in assay [1], in assay [9], in assay [10] and in assay [13] was “inactive” each time. For the same compound, the Potency was 27.1 µM (active) in assay [2]; 54.2 µM (active) in assay [3]; 48.3 µM (active) in assay [5]; 15.3 µM (active) in assay [6]; 3.55 µM (active) in assay [8]; 79.2 µM (active) in [11]. Besides, the Potency in assay [12] is 31.5 µM (active); in assay [14], 17.7 µM (active). Moreover, the result in assay [4] was inactive. The max activation in [7] was -7.23%.
Take `CC1=CC(=O)CC(C)(C)C1(O)/C=C/C(C)=C\C(=O)O` (stereo not drawn): the Potency result in [1], in assay [2], in assay [15], in assay [3], in [5] and in [6] was “inactive” each time. Also, the Potency entry in [10], in assay [11], in [12], in assay [16] and in assay [14] was “inactive” each time.
As to `Nc1ccc(Cl)cc1[N+](=O)[O-]`, the Potency result in assay [1], in assay [2], in assay [15], in assay [11], in [12] and in assay [16] was “inactive” in each case. Also, the compound was classed as inactive in [4]. The Potency in assay [6] was 60.5 µM (active); in assay [13], 9.93 µM (active).
On to `C[N+](C)(C)CCOC(N)=O`, for which the Potency in assay [1] was 3.38 µM (active). For the same compound, the Potency result in [2], in [3], in [5], in [6], in assay [8] and in assay [9] was “inactive” each time. The Potency entry in assay [10], in assay [11], in assay [12], in assay [13], in [16] and in assay [14] was “inactive” each time. Moreover, the compound was classed as inactive in assay [4]. For the same compound, the max activation in assay [7] is 0.11%.
As to `Nc1ccc(C(=O)OCCCOC(=O)c2ccc(N)cc2)cc1`, the Potency entry in assay [1], in assay [2] and in assay [15] was “inactive” each time. Further, the result in [4] was inactive. The Potency was 54.5 µM (active) in [6]; 39.9 µM (active) in [10]; 7.1 µM (active) in assay [12]; 7.1 µM (active) in assay [13]; 2.24 µM (active) in assay [14].
For the compound `Brc1cc(-c2ccc(Br)c(Br)c2Br)cc(Br)c1Br`, the Potency entry in [1], in assay [2], in assay [15], in [5], in assay [10] and in [12] was “inactive” throughout. Also, the Potency result in assay [16] and in assay [14] was “inactive” in each case. Also, the Potency in assay [6] was 30.2 µM (active); in [11], 39.3 µM (active).
As for `CC(=O)[C@H]1CC[C@H]2[C@@H]3C=CC4=CC(=O)CC[C@@]4(C)[C@@H]3CC[C@]12C`, the Potency result in assay [1], in assay [2], in assay [15], in assay [5], in [8] and in assay [9] was “inactive” each time. The Potency entry in assay [10], in assay [13] and in [16] was “inactive” in each case. For the same compound, the compound was called inactive in assay [4]. In addition, the Potency is 26.6 µM (active) in assay [6], 2.75 µM (active) in assay [11] and 38.9 µM (active) in [12].
`O=C(Nc1ccccc1)Nc1ccccc1`: the Potency result in assay [1], in assay [2], in assay [15], in [16] and in [14] was “inactive” each time. Moreover, the compound was classed as inactive in assay [4]. For the same compound, the Potency in assay [6] was 4.88 µM (active); in assay [10], 28.4 µM (active); in assay [11], 4.5 µM (active); in assay [12], 22.6 µM (active); in assay [13] it was 17.9 µM (active).
For the compound `CCCCCC=CCC=CCCCCCCCC(=O)OCC`, the Potency result in assay [1], in assay [2], in [15], in assay [5], in [8] and in assay [9] was “inactive” each time. Besides, the Potency entry in assay [10] was “inactive”. Besides, the result in assay [4] was inactive. The Potency was 29.8 µM (active) in [6], 21.9 µM (active) in [11], 15.5 µM (active) in assay [12] and 27.5 µM (active) in assay [13]. Moreover, the max activation in [7] was -2.8%.
Take `Oc1ccc(Nc2ccccc2)cc1`: the Potency result in [1], in assay [2], in assay [15], in assay [5], in [16] and in assay [14] was “inactive” throughout. The Potency in [6] was 54.5 µM (active); in assay [10], 63.3 µM (active); in assay [11] it was 20 µM (active); in assay [12], 28.3 µM (active); in [13], 31.7 µM (active).
On to `O=C(C(=O)c1ccccc1)c1ccccc1`, for which the Potency entry in assay [1], in assay [2], in [15], in [3], in [5] and in assay [6] was “inactive” throughout. Also, the Potency entry in [12] and in assay [16] was “inactive” each time. Further, the Potency in [10] is 31.6 µM (active); in [13], 11.2 µM (active).
Consider `CCN(CC)CCNC(=O)c1ccc(NC(C)=O)cc1`, for which the Potency entry in assay [1], in assay [2], in assay [3], in [5], in assay [6] and in assay [8] was “inactive” each time. In addition, the Potency result in [9], in assay [12], in assay [13] and in assay [14] was “inactive” throughout. For the same compound, the max activation in [7] was -1.35%. In [10], the Potency was 17.4 µM (active).

The values above are taken from PubChem BioAssay (Tox21).
